Source: ChEMBL document CHEMBL2218924, “A broad activity screen in support of a chemogenomic map for kinase signalling research and drug discovery” (Biochem J, 2013)

Experiments:
[1] = target: T1, Ephrin type-B receptor 1 (Homo sapiens) (UniProt P54762); conditions: at 10 µM
T1 sequence (whole entry): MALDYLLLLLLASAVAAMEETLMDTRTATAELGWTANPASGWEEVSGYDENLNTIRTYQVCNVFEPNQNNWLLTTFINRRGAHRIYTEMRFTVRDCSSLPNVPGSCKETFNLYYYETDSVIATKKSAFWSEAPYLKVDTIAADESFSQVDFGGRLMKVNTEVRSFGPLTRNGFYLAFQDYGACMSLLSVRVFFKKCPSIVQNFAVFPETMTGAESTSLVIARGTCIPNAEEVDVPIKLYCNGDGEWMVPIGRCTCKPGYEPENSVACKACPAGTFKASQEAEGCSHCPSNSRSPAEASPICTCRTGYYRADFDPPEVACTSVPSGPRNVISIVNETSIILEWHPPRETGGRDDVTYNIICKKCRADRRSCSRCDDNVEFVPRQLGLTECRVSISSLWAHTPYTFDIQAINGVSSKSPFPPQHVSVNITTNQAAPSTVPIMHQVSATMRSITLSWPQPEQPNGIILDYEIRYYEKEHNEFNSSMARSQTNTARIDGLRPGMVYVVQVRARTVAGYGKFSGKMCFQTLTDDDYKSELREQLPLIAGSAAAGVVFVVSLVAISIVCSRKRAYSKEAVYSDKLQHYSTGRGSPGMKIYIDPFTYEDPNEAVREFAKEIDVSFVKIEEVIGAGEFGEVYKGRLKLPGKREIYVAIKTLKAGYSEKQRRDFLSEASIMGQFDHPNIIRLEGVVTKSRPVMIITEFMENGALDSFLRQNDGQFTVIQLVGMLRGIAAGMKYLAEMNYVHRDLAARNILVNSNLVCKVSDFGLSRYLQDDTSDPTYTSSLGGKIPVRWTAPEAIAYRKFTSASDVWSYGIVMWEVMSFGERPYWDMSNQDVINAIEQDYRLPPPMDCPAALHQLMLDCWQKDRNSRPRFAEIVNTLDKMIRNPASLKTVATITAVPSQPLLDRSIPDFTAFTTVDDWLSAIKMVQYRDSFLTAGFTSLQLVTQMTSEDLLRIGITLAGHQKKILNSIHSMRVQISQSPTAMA

[2] = target: T2, Ephrin type-B receptor 2 (Homo sapiens) (UniProt P29323); conditions: at 1 µM
T2 sequence (whole entry): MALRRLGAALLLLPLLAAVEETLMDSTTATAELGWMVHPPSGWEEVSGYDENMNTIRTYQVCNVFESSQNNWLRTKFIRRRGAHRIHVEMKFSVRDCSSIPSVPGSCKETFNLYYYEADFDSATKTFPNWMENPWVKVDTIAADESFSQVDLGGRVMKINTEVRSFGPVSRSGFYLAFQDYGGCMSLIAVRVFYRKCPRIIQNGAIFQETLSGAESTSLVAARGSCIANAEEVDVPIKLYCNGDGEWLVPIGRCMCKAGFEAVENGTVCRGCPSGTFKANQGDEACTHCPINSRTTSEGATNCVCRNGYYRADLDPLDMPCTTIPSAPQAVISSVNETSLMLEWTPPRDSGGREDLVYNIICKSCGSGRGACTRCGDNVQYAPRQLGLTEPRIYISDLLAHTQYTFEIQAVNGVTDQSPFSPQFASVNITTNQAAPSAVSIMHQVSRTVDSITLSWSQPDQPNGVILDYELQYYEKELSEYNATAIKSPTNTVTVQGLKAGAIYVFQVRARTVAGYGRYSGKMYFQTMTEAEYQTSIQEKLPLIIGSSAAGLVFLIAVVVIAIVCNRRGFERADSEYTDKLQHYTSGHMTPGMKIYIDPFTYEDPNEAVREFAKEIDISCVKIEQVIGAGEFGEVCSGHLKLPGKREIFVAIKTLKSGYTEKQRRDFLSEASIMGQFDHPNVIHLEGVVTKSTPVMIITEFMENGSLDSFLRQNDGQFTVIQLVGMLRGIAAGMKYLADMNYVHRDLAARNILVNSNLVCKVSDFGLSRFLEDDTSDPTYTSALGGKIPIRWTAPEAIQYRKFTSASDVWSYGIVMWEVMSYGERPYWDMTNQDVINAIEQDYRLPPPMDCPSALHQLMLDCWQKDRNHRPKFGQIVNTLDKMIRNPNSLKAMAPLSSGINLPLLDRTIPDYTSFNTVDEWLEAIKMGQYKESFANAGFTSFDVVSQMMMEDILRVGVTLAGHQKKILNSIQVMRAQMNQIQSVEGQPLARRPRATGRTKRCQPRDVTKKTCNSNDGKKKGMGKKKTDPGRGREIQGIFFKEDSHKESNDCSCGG

[3] = target: T2, Ephrin type-B receptor 2 (Homo sapiens); conditions: at 10 µM
[4] = target: T3, Ephrin type-B receptor 3 (Homo sapiens) (UniProt P54753); conditions: at 1 µM
T3 sequence (whole entry): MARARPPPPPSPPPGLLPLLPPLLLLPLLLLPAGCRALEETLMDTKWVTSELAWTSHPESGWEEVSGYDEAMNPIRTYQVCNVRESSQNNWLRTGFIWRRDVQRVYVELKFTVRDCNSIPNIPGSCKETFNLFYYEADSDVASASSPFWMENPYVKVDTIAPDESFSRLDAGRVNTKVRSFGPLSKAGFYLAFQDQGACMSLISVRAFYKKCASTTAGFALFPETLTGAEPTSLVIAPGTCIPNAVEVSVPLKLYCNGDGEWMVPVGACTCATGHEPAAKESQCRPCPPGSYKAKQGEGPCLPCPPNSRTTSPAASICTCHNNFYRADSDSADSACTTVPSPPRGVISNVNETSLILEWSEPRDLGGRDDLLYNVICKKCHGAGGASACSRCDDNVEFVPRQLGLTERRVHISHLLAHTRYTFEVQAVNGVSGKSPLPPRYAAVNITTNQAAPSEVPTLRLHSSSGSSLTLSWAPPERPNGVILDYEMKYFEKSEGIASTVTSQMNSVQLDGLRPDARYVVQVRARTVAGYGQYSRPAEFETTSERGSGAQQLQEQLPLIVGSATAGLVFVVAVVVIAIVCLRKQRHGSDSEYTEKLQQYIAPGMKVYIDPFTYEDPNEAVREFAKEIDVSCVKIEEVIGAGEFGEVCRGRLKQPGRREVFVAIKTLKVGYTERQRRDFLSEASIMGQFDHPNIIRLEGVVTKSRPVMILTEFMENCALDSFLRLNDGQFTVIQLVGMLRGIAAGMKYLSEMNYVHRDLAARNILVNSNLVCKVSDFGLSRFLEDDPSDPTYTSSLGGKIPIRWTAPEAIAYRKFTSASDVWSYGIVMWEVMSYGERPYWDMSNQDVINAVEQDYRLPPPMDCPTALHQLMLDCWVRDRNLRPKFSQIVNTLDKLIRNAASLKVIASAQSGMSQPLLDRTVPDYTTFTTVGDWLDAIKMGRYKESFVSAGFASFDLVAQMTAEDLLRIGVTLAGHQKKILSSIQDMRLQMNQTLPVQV

[5] = target: T3, Ephrin type-B receptor 3 (Homo sapiens); conditions: at 10 µM
[6] = target: T4, Ephrin type-B receptor 4 (Homo sapiens) (UniProt P54760); conditions: at 1 µM
T4 sequence (whole entry): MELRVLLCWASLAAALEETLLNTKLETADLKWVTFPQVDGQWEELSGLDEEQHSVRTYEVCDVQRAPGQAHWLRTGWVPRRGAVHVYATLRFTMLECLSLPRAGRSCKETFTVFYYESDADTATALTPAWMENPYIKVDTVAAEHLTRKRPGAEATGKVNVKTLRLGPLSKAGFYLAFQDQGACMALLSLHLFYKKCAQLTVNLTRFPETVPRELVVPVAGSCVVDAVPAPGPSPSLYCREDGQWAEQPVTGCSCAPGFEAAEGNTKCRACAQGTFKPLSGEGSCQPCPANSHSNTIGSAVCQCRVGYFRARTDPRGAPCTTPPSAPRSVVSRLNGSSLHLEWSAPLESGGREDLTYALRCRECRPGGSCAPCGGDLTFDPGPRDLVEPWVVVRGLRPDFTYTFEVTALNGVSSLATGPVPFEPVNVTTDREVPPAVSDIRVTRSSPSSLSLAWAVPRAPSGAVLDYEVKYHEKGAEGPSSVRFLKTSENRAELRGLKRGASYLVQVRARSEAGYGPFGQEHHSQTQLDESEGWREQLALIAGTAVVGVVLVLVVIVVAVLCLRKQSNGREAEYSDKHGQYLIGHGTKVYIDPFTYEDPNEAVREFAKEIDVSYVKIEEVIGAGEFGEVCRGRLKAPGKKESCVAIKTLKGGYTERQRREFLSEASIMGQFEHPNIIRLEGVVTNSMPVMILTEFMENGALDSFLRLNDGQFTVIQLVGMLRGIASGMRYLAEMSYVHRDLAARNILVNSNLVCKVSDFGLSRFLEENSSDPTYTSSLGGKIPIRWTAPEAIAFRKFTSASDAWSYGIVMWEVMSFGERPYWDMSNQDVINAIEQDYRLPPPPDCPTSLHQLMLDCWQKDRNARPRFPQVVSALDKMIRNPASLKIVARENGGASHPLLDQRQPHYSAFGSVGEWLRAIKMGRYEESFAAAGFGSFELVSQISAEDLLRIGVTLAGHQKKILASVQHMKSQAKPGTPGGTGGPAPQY

[7] = target: T4, Ephrin type-B receptor 4 (Homo sapiens); conditions: at 10 µM
[8] = target: Receptor tyrosine-protein kinase erbB-4 (Homo sapiens) (UniProt Q15303); conditions: at 1 µM
[9] = target: Receptor tyrosine-protein kinase erbB-4 (Homo sapiens) (UniProt Q15303); conditions: at 10 µM
[10] = target: Focal adhesion kinase 1 (Homo sapiens) (UniProt Q05397); conditions: at 1 µM
Sequence of Focal adhesion kinase 1 (Homo sapiens) (Q05397 2-1052 limits assumed): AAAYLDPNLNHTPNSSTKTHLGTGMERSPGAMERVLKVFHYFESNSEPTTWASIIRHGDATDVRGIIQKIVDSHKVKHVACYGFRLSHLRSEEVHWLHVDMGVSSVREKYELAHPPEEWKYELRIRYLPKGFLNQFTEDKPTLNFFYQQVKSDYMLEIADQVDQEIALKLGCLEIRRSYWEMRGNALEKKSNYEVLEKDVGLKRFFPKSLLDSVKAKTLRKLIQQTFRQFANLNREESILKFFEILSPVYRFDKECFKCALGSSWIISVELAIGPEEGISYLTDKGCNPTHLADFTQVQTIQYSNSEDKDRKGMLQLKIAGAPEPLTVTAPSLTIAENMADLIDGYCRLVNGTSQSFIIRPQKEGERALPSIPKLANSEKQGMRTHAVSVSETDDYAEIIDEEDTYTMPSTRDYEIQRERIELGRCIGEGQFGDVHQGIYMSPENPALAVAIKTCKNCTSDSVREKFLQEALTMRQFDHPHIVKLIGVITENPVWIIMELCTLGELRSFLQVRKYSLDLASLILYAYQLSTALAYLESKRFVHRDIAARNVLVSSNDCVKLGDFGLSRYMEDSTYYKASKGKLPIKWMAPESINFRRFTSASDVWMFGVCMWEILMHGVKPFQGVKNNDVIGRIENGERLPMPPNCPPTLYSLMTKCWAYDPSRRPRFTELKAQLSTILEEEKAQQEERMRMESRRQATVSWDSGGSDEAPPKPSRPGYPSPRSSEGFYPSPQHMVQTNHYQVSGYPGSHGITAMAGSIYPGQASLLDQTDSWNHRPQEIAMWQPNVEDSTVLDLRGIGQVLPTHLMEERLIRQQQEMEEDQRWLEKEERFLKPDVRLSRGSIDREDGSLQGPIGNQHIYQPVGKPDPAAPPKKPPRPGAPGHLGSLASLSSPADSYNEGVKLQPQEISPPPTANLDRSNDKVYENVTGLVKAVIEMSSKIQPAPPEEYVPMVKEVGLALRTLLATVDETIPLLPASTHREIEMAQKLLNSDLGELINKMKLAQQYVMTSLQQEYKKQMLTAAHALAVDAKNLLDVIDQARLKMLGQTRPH

Sequence of Receptor tyrosine-protein kinase erbB-4 (Homo sapiens) (Q15303 whole entry): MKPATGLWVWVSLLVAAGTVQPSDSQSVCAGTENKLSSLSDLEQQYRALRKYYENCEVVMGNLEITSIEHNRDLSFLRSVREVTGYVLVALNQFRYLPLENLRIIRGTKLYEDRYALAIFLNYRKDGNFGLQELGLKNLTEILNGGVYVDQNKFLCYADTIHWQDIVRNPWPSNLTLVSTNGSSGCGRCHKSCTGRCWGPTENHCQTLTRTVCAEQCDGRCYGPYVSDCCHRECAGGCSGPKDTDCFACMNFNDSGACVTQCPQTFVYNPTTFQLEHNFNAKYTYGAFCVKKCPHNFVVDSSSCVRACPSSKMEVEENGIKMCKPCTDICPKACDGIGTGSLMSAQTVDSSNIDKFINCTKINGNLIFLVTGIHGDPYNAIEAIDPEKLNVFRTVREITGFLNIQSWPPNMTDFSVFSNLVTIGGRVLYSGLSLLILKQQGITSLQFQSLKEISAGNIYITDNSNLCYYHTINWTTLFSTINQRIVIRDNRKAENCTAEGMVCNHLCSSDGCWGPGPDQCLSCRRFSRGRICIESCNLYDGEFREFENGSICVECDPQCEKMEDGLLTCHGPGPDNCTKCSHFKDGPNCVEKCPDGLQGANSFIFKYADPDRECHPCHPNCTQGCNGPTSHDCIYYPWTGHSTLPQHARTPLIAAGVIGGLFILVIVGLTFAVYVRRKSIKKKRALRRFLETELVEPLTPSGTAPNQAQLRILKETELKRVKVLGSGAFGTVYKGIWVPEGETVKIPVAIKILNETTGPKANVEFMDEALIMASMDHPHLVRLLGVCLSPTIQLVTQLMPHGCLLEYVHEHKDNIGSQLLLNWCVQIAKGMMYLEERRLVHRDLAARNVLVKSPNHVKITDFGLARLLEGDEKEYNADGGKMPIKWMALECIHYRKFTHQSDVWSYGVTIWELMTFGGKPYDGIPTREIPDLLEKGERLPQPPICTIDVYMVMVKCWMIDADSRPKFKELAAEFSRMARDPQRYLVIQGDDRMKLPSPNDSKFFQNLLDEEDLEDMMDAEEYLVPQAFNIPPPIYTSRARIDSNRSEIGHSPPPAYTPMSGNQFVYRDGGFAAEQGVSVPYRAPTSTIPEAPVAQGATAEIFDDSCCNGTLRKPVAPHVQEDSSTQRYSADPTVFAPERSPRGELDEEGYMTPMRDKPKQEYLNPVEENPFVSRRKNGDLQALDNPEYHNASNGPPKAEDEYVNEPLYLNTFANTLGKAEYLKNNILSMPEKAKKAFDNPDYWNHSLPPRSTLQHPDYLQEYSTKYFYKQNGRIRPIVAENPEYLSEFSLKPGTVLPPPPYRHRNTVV

Nc1n[nH]c2nnc(-c3c(-c4ccccc4)nn4ccccc34)cc12
residual activity [1]: 87%
residual activity [2]: 117%
residual activity [3]: 110%
residual activity [4]: 101% (inactive)
residual activity [5]: 104%
residual activity [6]: 83%
residual activity [7]: 67%
residual activity [8]: 81%
residual activity [9]: 57%
residual activity [10]: 96%
